The values below come from PubChem BioAssay (NCATS).

Experiment [1] can be described thus: Quantitative High-Throughput drug screen in 47 multiple myeloma cell lines against the NCATS MIPE library collection: XG1_PLB cell viability assay (AID 1919866). Also: nearly all actives have a fitted effect of over 35% in size. The essentials: (§1)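 ATP-based CellTiter-Glo luminescence after 48 h drug exposure (37 °C, 5% CO2) of 500 myeloma cells per well. DMSO-only wells set 100% viability, media-only wells 0%; MIPE 4.0 library added by pin tool.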

The nature of experiment [2]: Quantitative High-Throughput drug screen in 47 multiple myeloma cell lines against the NCATS MIPE library collection: VP6_DJ cell viability assay (AID 1919867). Also: nearly all actives have a fitted effect of over 40% in size. The gist of the method:
as §1

The nature of experiment [3]: Quantitative High-Throughput drug screen in 47 multiple myeloma cell lines against the NCATS MIPE library collection: PE2_PLB cell viability assay (AID 1919869). Also: nearly all actives have a fitted effect of over 35% in size. The essentials: as §1
Experiment [4] in a line: Quantitative High-Throughput drug screen in 47 multiple myeloma cell lines against the NCATS MIPE library collection: PCM6_Riken cell viability assay (AID 1919870). Also: nearly all actives have a fitted effect of over 30% in size. The gist of the method:
as §1

Experiment [5] can be described thus: Quantitative High-Throughput drug screen in 47 multiple myeloma cell lines against the NCATS MIPE library collection: RPMI8226_ATCC cell viability assay (AID 1919871). Also: nearly all actives have a fitted effect of over 30% in size. The gist of the method:
as §1

Experiment [6] is described as follows: Quantitative High-Throughput drug screen in 47 multiple myeloma cell lines against the NCATS MIPE library collection: OPM2_DSMZ cell viability assay (AID 1919872). Also: nearly all actives have a fitted effect of over 30% in size. The essentials: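 Luminescent ATP measurement with CellTiter-Glo gives viability, scaled between DMSO-only wells (100%) and media-only wells (0%). Cells, 500 per well, faced library compounds for 48 hours at 37C.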

A short description of experiment [7]: Quantitative High-Throughput drug screen in 47 multiple myeloma cell lines against the NCATS MIPE library collection: KMS11_JCRBsus cell viability assay (AID 1919873). Also: nearly all actives have a fitted effect of over 50% in size. The gist of the method: as §1
Experiment [8] is described as follows: Quantitative High-Throughput drug screen in 47 multiple myeloma cell lines against the NCATS MIPE library collection: KMS28BM_JCRB cell viability assay (AID 1919874). Also: nearly all actives have a fitted effect of over 35% in size. The gist of the method: as §1
The nature of experiment [9]: Quantitative High-Throughput drug screen in 47 multiple myeloma cell lines against the NCATS MIPE library collection: UTMC2_PLB cell viability assay (AID 1919868). Also: nearly all actives have a fitted effect of over 55% in size. The conditions noted are these: CellTiter-Glo ATP luminescence, 48 h; viability (% of DMSO control): at 45.8 µM (top of the series). The gist of the method:
as §1
On the technique in general: ATP-based viability assays read luminescence as a measure of living cells.

Inconclusive results are not listed. Calls of active or inactive are those of the source. Calls follow the shape of the dose curve; as a rule, active = well fitted cell-killing curve with a large enough effect; inconclusive = small, poorly fitted or top-dose-only effect, or effect the other way; inactive = no such curve, though single readings can be large or run the other way.
Potency is read from the fitted curve at half-maximal effect.

For the molecule `CCOC(=O)[C@H](CCc1ccccc1)N[C@@H](C)C(=O)N1[C@@H](C(=O)O)C[C@H]2CCC[C@@H]21`, the Potency is 7.43 µM (active) in experiment [1]; 6.62 µM (active) in experiment [2]; 8.33 µM (active) in [3]; 8.33 µM (active) in experiment [4]; 20.9 µM (active) in experiment [5]; 26.4 µM (active) in experiment [6]. Further, the Potency is 6.62 µM (active) in [7] and 5.9 µM (active) in experiment [8].

In the case of `CC(=O)N[C@H]1[C@@H]([C@H](O)[C@H](O)CO)OC(C(=O)O)=C[C@@H]1N=C(N)N`, the Potency result in experiment [1], in experiment [2], in [3], in experiment [4], in experiment [5] and in [6] was “inactive” throughout. The Potency result in experiment [7] and in [8] was “inactive” throughout.

For the molecule `C=C1C(=CC=C2CCC[C@]3(C)[C@@H]([C@H](C)CCCC(C)(C)O)CC[C@@H]23)C[C@@H](O)C[C@@H]1O`, the Potency in experiment [1] was 5.26 µM (active); in experiment [2], 5.26 µM (active); in experiment [9] it was 5.26 µM (active); in experiment [3], 13.2 µM (active); in experiment [4], 7.43 µM (active); in experiment [7], 9.35 µM (active). Moreover, the Potency in experiment [8] was 1.87 µM (active).

For the molecule `O=c1[nH]c(=O)n([C@H]2C[C@@H](O)[C@@H](CO)O2)cc1F`, the Potency in experiment [1] is 9.35 µM (active); in experiment [2], 18.7 µM (active); in experiment [9], 10.5 µM (active); in [3], 14.8 µM (active); in experiment [4], 14.8 µM (active); in experiment [7], 0.526 µM (active). For the same molecule, in experiment [8], the Potency was 20.9 µM (active).

With `COc1ccc([C@@H]2CNC(=O)C2)cc1OC1CCCC1`, the Potency in experiment [1] was 2.64 µM (active); in experiment [2] it was 2.35 µM (active); in [9], 6.62 µM (active); in experiment [4], 1.48 µM (active). Also, the Potency result in [5], in experiment [6] and in [7] was “inactive” each time.

Regarding `CC(C)[C@H](CO)Nc1nc(Nc2cccc(Cl)c2)c2ncn(C(C)C)c2n1`, the Potency was 6.62 µM (active) in [1]; 13.2 µM (active) in experiment [2]; 18.7 µM (active) in [3]; 16.6 µM (active) in experiment [4]; 26.4 µM (active) in [5]; 20.9 µM (active) in experiment [6]. Moreover, the Potency was 11.8 µM (active) in [7] and 18.7 µM (active) in experiment [8].

Consider `Nc1nc2c(c(=O)[nH]1)N(C=O)[C@H](CNc1ccc(C(=O)N[C@@H](CCC(=O)O)C(=O)O)cc1)CN2`, for which the Potency entry in experiment [1], in [2], in experiment [3], in experiment [4], in experiment [5] and in experiment [6] was “inactive” in each case. Moreover, the Potency entry in [7] was “inactive”.

Turning to `CN1C(C(=O)Nc2ccccn2)=C(O)c2sc(Cl)cc2S1(=O)=O`, the Potency in experiment [1] was 1.66 µM (active); in [2], 3.32 µM (active); in experiment [9], 4.69 µM (active); in experiment [3], 3.72 µM (active); in experiment [4] it was 2.64 µM (active). In addition, the Potency entry in [6] and in [8] was “inactive” each time.

Turning to `Cc1cn([C@@H]2O[C@H](CO)[C@@H](O)[C@H]2F)c(=O)[nH]c1=O`, the Potency result in experiment [1], in [9], in experiment [3], in experiment [5], in experiment [6] and in experiment [7] was “inactive” each time. Besides, the Potency in experiment [2] was 14.8 µM (active).

Consider `c1cncc(CN2CCC(n3ncc4c(N5CCOCC5)nc(-c5ccc6[nH]ccc6c5)nc43)CC2)c1`, for which the Potency in experiment [1] is 0.935 µM (active); in [2], 3.32 µM (active); in experiment [3], 1.48 µM (active); in experiment [4] it was 11.8 µM (active); in experiment [5] it was 6.62 µM (active); in experiment [6], 14.8 µM (active). The Potency in experiment [7] was 0.59 µM (active).

With `CC(=O)ON=C1C(c2c(O)[nH]c3cc(Br)ccc23)=Nc2ccccc21`, the Potency is 1.66 µM (active) in experiment [1]; 2.64 µM (active) in [2]; 4.69 µM (active) in [3]; 2.96 µM (active) in experiment [4]; 16.6 µM (active) in [5]; 18.7 µM (active) in experiment [6].

Consider `O=C(O)C[C@H](O)C[C@H](O)C=Cc1c(C2CC2)nc2ccccc2c1-c1ccc(F)cc1`, for which the Potency was 3.32 µM (active) in experiment [1]; 16.6 µM (active) in experiment [2]; 9.35 µM (active) in [9]; 4.69 µM (active) in [3]; 16.6 µM (active) in [5]; 7.43 µM (active) in [7].

As for `O=C(CN1C(=O)C2(CCCC2)NC[C@H]1c1cc(F)cc(F)c1)Nc1ccc2c(c1)C[C@@]1(C2)C(=O)Nc2ncccc21`, the Potency entry in experiment [1], in experiment [2], in experiment [9], in experiment [4], in [5] and in [6] was “inactive” in each case. The Potency entry in experiment [7] and in experiment [8] was “inactive” throughout.

For `CCCNS(=O)(=O)Nc1ncnc(OCCOc2ncc(Br)cn2)c1-c1ccc(Br)cc1`, the Potency result in experiment [1], in [2], in experiment [9], in experiment [4], in experiment [6] and in experiment [7] was “inactive” in each case. The Potency result in [8] is “inactive”.
